From PubChem BioAssay (NCI)
This is part of a sample that, as a whole, favours compounds with a hit. Of some 79,000 tested, about 15% had one in any assay. Active and inactive are the calls of the source. Cut-off read from the data, not from the text of the source: active = growth inhibition above about 70%; inactive = the rest.

Tests used:
[1] = NCI Yeast Anticancer Drug Screen. Data for the rad50 strain (AID 155);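 note: 0% = growth of vehicle-only cultures of the same strain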; conditions: S. cerevisiae rad50 strain growth inhibition, active compounds read high
In short: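 Readout: growth inhibition relative to vehicle-treated cultures. Compound exposure was carried out in a genetically defined yeast strain deficient in DNA damage repair.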

[2] = NCI Yeast Anticancer Drug Screen. Data for the mec2-1 strain (AID 157); conditions: S. cerevisiae mec2-1 strain, active compounds read high
In short: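 Cells of the genetically defined mec2-1 yeast strain are incubated with test compound. Inhibition of growth is calculated against vehicle-treated controls.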

[3] = NCI Yeast Anticancer Drug Screen. Data for the sgs1 mgt1 strain (AID 161);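 note: 0% = growth of cultures given vehicle only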; conditions: S. cerevisiae sgs1 mgt1 strain, active compounds read high
In short: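 Genetically altered yeast, compound exposure, growth inhibition relative to vehicle.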

[4] = NCI Yeast Anticancer Drug Screen. Data for the cln2 rad14 strain (AID 165);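 note: 0% = growth equal to vehicle treated cultures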; conditions: S. cerevisiae cln2 rad14 strain, active compounds read high
In short: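 The screen exposed genetically defined yeast (cln2 rad14) to test compounds and scored growth inhibition relative to vehicle-treated controls.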

[5] = NCI Yeast Anticancer Drug Screen. Data for the bub3 strain (AID 167); conditions: S. cerevisiae bub3 mutant strain, active compounds read high
In short: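 Readout: yeast growth inhibition, expressed relative to vehicle-only wells. The test organism is a mutant strain from a panel with lesions in DNA repair or checkpoint genes.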

[6] = NCI Yeast Anticancer Drug Screen. Data for the mlh1 rad18 strain (AID 175); conditions: S. cerevisiae mlh1 rad18 strain growth inhibition, active compounds read high
In short: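 Compound-treated yeast growth, normalised to vehicle controls. Strain bears defined DNA repair mutations.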

[7] = at 5.0 µM (retest, dose inferred, filed as 0.5)
[8] = at 50.0 µM (retest, dose inferred, filed as 5.0)

Measured: growth inhibition

S=c1sc2ccccc2n1C=Nc1ccccc1
inactive: [1]; [7] -2% | [2]; [7] -5% | [3]; [7] -1% | [4]; [7] -8% | [5]; [7] -1% | [6]; [7] -2%
active: [1]; [8] 83% | [1]; at 50.0 µM 98.9% | [2]; [8] 97% | [2]; at 50.0 µM 98.8% | [3]; [8] 96% | [3]; at 50.0 µM 98.7% | [4]; [8] 81% | [4]; at 50.0 µM 96.2% | [5]; [8] 96% | [5]; at 50.0 µM 99.1% | [6]; [8] 79% | [6]; at 50.0 µM 98.3%

O=P(O)(O)Oc1c(O)c2ccccc2c2ccccc12
inactive: [1]; [7] 14% | [2]; [7] 22% | [3]; [7] 17% | [4]; [7] 5% | [5]; [7] 25% | [6]; [7] 17%
active: [1]; [8] 73% | [1]; at 50.0 µM 91.4% | [2]; [8] 95% | [2]; at 50.0 µM 94.8% | [3]; [8] 85% | [3]; at 50.0 µM 97.5% | [4]; [8] 97% | [4]; at 50.0 µM 97% | [5]; [8] 92% | [5]; at 50.0 µM 99.6% | [6]; [8] 94% | [6]; at 50.0 µM 99.3%

OC(c1cc(-c2ccccc2)nc2cc(Cl)ccc12)C1CCCCN1 (stereo not given)
active: [5]; at 50.0 µM 75%
inactive: [1]; [7] -2% | [1]; [8] -3% | [1]; at 50.0 µM 8.7% | [2]; [7] -3% | [2]; [8] 3% | [2]; at 50.0 µM 26.1% | [3]; [7] -1% | [3]; [8] -2% | [3]; at 50.0 µM 37% | [4]; [7] -5% | [4]; [8] -4% | [4]; at 50.0 µM 15% | [5]; [7] -2% | [5]; [8] -5% | [6]; [7] -2% | [6]; [8] -3% | [6]; at 50.0 µM 53.6%

Oc1ccc(-c2nnc(-c3ccccc3)nn2)cc1
inactive: [1]; [7] -154% | [1]; [8] -160% | [1]; at 50.0 µM 56.4% | [2]; [7] -48% | [2]; [8] -53% | [2]; at 50.0 µM 8.95% | [3]; [7] -66% | [3]; [8] -63% | [3]; at 50.0 µM -3.9% | [4]; [7] -47% | [4]; [8] -66% | [4]; at 50.0 µM -52.5% | [5]; [7] -47% | [5]; [8] -19% | [5]; at 50.0 µM 58.5% | [6]; [7] -121% | [6]; [8] -147% | [6]; at 50.0 µM -9.85%

Nc1ccc2c(SCCCCCCCCSc3c4ccccc4nc4cc(N)ccc34)c3ccccc3nc2c1
inactive: [1]; [7] 1% | [1]; at 50.0 µM 48.9% | [2]; [7] 1% | [2]; [8] 67% | [2]; at 50.0 µM 9.15% | [3]; [7] -2% | [3]; at 50.0 µM 22.9% | [4]; [7] -4% | [4]; [8] 32% | [4]; at 50.0 µM 33.2% | [5]; [7] -3% | [5]; at 50.0 µM -4.05% | [6]; [7] 2% | [6]; at 50.0 µM 32%
active: [1]; [8] 74% | [3]; [8] 72% | [5]; [8] 72% | [6]; [8] 94%

CCOCCOc1ccc(OCCOCC)cc1
inactive: [1]; [7] -8% | [1]; [8] -13% | [1]; at 50.0 µM -1.9% | [2]; [7] -8% | [2]; [8] -13% | [2]; at 50.0 µM -1.7% | [3]; [7] -66% | [3]; [8] -9% | [3]; at 50.0 µM -7% | [4]; [7] -4% | [4]; [8] -10% | [4]; at 50.0 µM 37.3% | [5]; [7] -8% | [5]; [8] -4% | [5]; at 50.0 µM -2.95% | [6]; [7] 13% | [6]; [8] -15% | [6]; at 50.0 µM 0.4%

CCCCC(=O)OC1=C(Br)C(=O)c2ccccc2C1=O
active: [1]; [8] 98% | [1]; at 50.0 µM 96.3% | [2]; [8] 100% | [3]; [8] 96% | [3]; at 50.0 µM 81.1% | [4]; [8] 88% | [5]; [8] 97% | [6]; [8] 98% | [6]; at 50.0 µM 75.3%
inactive: [1]; [7] 20% | [2]; [7] 24% | [2]; at 50.0 µM 63% | [3]; [7] 10% | [4]; [7] 3% | [4]; at 50.0 µM -11.8% | [5]; [7] 14% | [5]; at 50.0 µM 13.8% | [6]; [7] 37%

O=C(O)Cc1ccc2ccccc2c1-c1ccccc1
inactive: [1]; [7] -1% | [2]; [7] -11% | [3]; [7] 2% | [3]; [8] -19% | [4]; [7] -3% | [5]; [7] -11% | [6]; [7] -20%
active: [1]; [8] 93% | [1]; at 50.0 µM 86.7% | [2]; [8] 93% | [2]; at 50.0 µM 91.8% | [3]; at 50.0 µM 85% | [4]; [8] 98% | [4]; at 50.0 µM 95% | [5]; [8] 92% | [5]; at 50.0 µM 94.7% | [6]; [8] 94% | [6]; at 50.0 µM 90.2%

Oc1cccc2ccc(/C=C/c3ccccn3)nc12
active: [1]; [8] 98% | [1]; at 50.0 µM 97.4% | [2]; [8] 97% | [2]; at 50.0 µM 97.2% | [3]; [8] 98% | [3]; at 50.0 µM 98.2% | [4]; [8] 96% | [4]; at 50.0 µM 95% | [5]; [8] 98% | [5]; at 50.0 µM 97.1% | [6]; [8] 98% | [6]; at 50.0 µM 98.5%
inactive: [1]; [7] 1% | [2]; [7] 2% | [3]; [7] -6% | [4]; [7] -3% | [5]; [7] -2% | [6]; [7] 2%

C1CCC(C2=NC3CCCCC3SC2)CC1 (stereo not given)
active: [1]; [8] 98% | [1]; at 50.0 µM 92.2% | [2]; [8] 99% | [2]; at 50.0 µM 93.5% | [3]; [8] 86% | [3]; at 50.0 µM 93.9% | [4]; [8] 96% | [4]; at 50.0 µM 90.1% | [5]; [8] 98% | [5]; at 50.0 µM 92.1% | [6]; [8] 98% | [6]; at 50.0 µM 91.2%
inactive: [1]; [7] 5% | [2]; [7] -16% | [3]; [7] 5% | [4]; [7] 10% | [5]; [7] 6% | [6]; [7] -20%
